Assay outcomes deposited in PubChem BioAssay by National Center for Advancing Translational Sciences (NCATS).
Pf Dd2 inh: Plasmodium falciparum Dd2 growth inhibition; Potency, µM (series often up to 28.9 µM), hits mostly inhibitors; hit rate 4.3% among 120,000; P. falciparum Dd2 growth, SYBR Green, 72 h; active = well fitted inhibition curve with a large enough effect; also: nearly all actives have a fitted effect of over 65% in size
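Infected erythrocytes (Dd2, 0.3% parasitemia, 2.5% hematocrit final) are added to compound in RPMI-1640/Albumax II medium, grown 72 h at 37C in low oxygen, then lysed with saponin/Triton-X containing SYBR Green and read by fluorescence.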
Numbers stand for hits; 0 = inactive; [ ] = remark or other dose. The sample as a whole holds a higher share of hits than the screen did.

SMILES	Pf Dd2 inh
Cc1ccc(C(=O)N[C@@H]2CN(Cc3ccncc3)C[C@H]2CN(C)C)c(C)c1	0
Cn1nc(C(=O)N2CCc3nn(CC4CC4)c(=O)n3CC2)c2ccccc21	0
Cc1c[nH]c(C(=O)N2CCCC(CCc3cccc(C(F)(F)F)c3)C2)c1 (stereo not given)	0
CCCNC(=O)N1CCC2(CC1)CC(N(C(=O)NC(C)C)C1CC1)CCO2 (stereo not given)	0
CC(C)c1ccc(CN2CCC3(CC2)OC(=O)N(Cc2ncccn2)C3(C)c2ccccc2)cc1 (stereo not given)	0
O=C(Cn1cccc1-c1nc(-c2ccccc2)no1)NCc1ccc(Cl)cc1	0
COc1cccc(OCc2nc3ccccc3n2CCOc2ccccc2)c1	0
COc1ccc(Cl)cc1NC(=O)CSC1=Nc2ccccc2C2=NC(CCC(=O)NCc3ccc(F)cc3)C(=O)N12 (stereo not given)	0
Fc1ccc(OC2CN(Cc3ccsc3)C2)cc1F	0
Cc1ccc(Cl)cc1N1CCN(C(=O)c2cc3c(=O)n(C)c4ccccc4c3s2)CC1	0[5.79 µM]
Cc1nc2ccccc2c(=O)n1-c1ccc(NC(=O)c2ccc([N+](=O)[O-])cc2)cc1	0
Cc1nccn1CCCN1CCC2(CC1)C(C(=O)O)CC(=O)N2C (stereo not given)	0
COc1ccc(C(=O)N2CCC3(C2)C(=O)N(Cc2ccccc2)c2ccccc23)cc1 (stereo not given)	0
Cc1noc(C)c1S(=O)(=O)N1CCC(N(CCC(C)C)C2CCOCC2)CC1	13µM
Cc1ccc(C2Cn3nnc(-c4nc(-c5ccccc5C)no4)c3CO2)c(C)c1 (stereo not given)	0
CN1CCc2[nH]cnc2C12CCN(C(=O)Cc1ccc(F)cc1Cl)CC2	0
CC(=O)N1Cc2ccccc2OC2(CCN(C(=O)CCc3c[nH]c4ccccc34)CC2)C1	0
COc1nc2c(cc1CNC(=O)C1CC(=O)N(C)C1)C(=O)N(C1CCCC1)C2 (stereo not given)	0
CCn1ncc(CN2CCCN(S(C)(=O)=O)C(c3ccccc3)CC(=O)NCC2)c1C (stereo not given)	0
CN(C)c1ccc(CNC(=O)C2CCN(S(=O)(=O)c3ccc4c(c3)oc(=O)n4C)CC2)cc1	0
CCOc1ccc2nc(N3CCC(C(=O)Nc4ccc(Br)cc4F)CC3)sc2c1	0
COc1cccc(CNC(=O)Cn2c(-c3ccc(F)cc3)nc(C)cc2=O)c1	0
Cc1cccc(CN2C[C@@H]3[C@H](C2)N(CC(C)C)C(=O)C(C)(C)[S+]3(=O)[O-])c1	0
O=C(c1ccno1)N1C[C@@H](F)[C@@H](OCc2nc3ccc(F)cc3[nH]2)C1	0
CCOC(=O)c1c(NC(=O)c2ccc(S(=O)(=O)N3CCC(C)CC3)cc2)sc2c1CCN(CC)C2	8.9µM
SMILES	Pf Dd2 inh
CCOC(=O)c1ccc(OCC2c3cc(OC)c(OC)cc3CCN2C(=O)Cc2ccc(OC)c(OC)c2)cc1 (stereo not given)	8.91µM
COc1ccc(Cl)cc1C(=O)N1C[C@@H](F)C[C@H]1C(=O)N1CCCCC1	0
Cc1nc2c(C(=O)NCCc3ccc(Cl)cc3)c[nH]n2c(=O)c1Cc1ccccc1F	0
COC[C@@H]1CN(C(=O)c2cncc(C)c2)C[C@H]1C(N)=O	0
COc1cccc(N2CCN(C(=O)COc3ccc(NC(=O)C4CC4)cn3)CC2)c1	0
CC(=O)N1CCC(n2c(C)cnc2C2CC2)CC1	0
O=C1NCCOCCN(C(=O)c2nccc3ccccc23)[C@H]2CCC[C@@H]12	0
Cc1ccc(O)c(NC(=O)c2ccc(Br)c(S(=O)(=O)N3CCCCC3)c2)c1	6.3µM
Cc1ccc(Cl)cc1N1CCN(S(=O)(=O)c2cc(Br)cc3c2N(C(=O)C2CC2)CC3)CC1	0
COCC(=O)N1CC[C@@H](CC(=O)O)[C@@H](CC2=NCCc3ccc(C)cc32)C1	0
CCOc1ccccc1NC(=O)NC1CCN(C(=O)N2CC3CC(C2)[C@H]2CCCC(=O)N2C3)CC1 (stereo not given in full)	0
Cc1cc(C)c2c(CC(=O)N3CCc4c(nc[nH]c4=O)C3)coc2c1C	0
O=C(Nc1ccc(F)cc1)c1cccn2cncc12	16µM
Cc1cc(C(=O)N2C[C@@H](COCC3CC3)[C@H](c3ccccn3)C2)ccn1	0
O=C(NC1CCCCCC1)c1cc2n(n1)CC(c1ccc3c(c1)OCO3)OC2 (stereo not given)	0
N[C@@H](Cc1cnc[nH]1)C(=O)NCc1cccnc1Oc1ccc(F)cc1F	0
O=C([C@H]1C[C@H](Oc2ccccc2)CN1C(=O)c1ccccc1F)N1CCOCC1	0
Cc1cc(C)c2oc(-c3cccc(NC(=O)c4ccc(Br)o4)c3)nc2c1	0
Fc1ccc(CNCc2cccnc2N2CCN(c3ccccn3)CC2)cc1F	5.01µM
CC(C)(C)CC(=O)N1CC[C@H]2COC(=O)N2c2cc(F)ccc2C1	0
CN1CCC(N2CCN(S(=O)(=O)c3ccccc3C(F)(F)F)CC2)C1=O (stereo not given)	0
Cc1cc(Cl)ccc1OCCN1CCN(CC2(O)CCCNC2)CC1 (stereo not given)	8.9µM
CN(C)C(=O)CN1CCCC(CO)(CC2CC2)C1 (stereo not given)	0
CO[C@H]1C(=O)N(C2CCN(C(=O)Cc3c[nH]c4ccccc34)CC2)[C@H]1c1ccncc1	0
O=C(O)C1CCc2nnc(C3CCN(C(=O)c4cccc(Cl)c4)CC3)n21 (stereo not given)	0
SMILES	Pf Dd2 inh
COc1ccccc1-c1[nH]nc2ncc(C(=O)N3CCC(c4ccccc4)CC3)nc12	14.1µM
CC(=O)N1CCOC2(CCN(C(=O)c3ccc(Cl)cc3)CC2)C1	0
CC1=NS(=O)(=O)N(C)C=C1C(=O)OCc1nc(-c2cccs2)no1	0
Cc1cc(C)c2nc(N(Cc3cccnc3)C(=O)Cc3ccccc3)sc2c1	10µM
Fc1ccc(-c2ccc3ncc(Nc4ccccn4)n3n2)cc1	5.6µM
O=C(Nc1c(C(=O)N2CCN(c3ccccc3F)CC2)oc2ccccc12)c1ccco1	0
CCCn1cc(S(=O)(=O)c2ccccc2)c(=O)c2cc(F)c(N3CCCCCC3)cc21	11µM
Cn1c(=O)c2c(-c3ccc(Cl)cc3)n(Cc3ccc(Cl)cc3)cc2n(C)c1=O	11µM
O=C1Nc2ccccc2CC12CCCN2CC1CC1 (stereo not given)	0
C1=C(c2cc(-c3cccc4[nH]ccc34)cn3cncc23)CCOC1	0
Cc1ccccc1C(=O)Nc1nc2c(s1)CC(C(C)(C)C)CC2 (stereo not given)	5.6µM
CCCC1(CO)CCCN(C(=O)CCn2ccc(=O)[nH]c2=O)C1 (stereo not given)	0
CCN(CC)Cc1cnc2c(C(=O)NCCc3cnccn3)cnn2c1	0
Cc1nn(-c2ccc(C(C)(C)C)cc2)c(C)c1[C@@H]1C=C[C@@H](NC(=O)Nc2ccccc2)C1	0
Cc1ccc(Nc2c(-c3ccc(C)cc3)nc3c(C)cccn23)cc1	0
COc1cc(NC(=O)c2cc3c(s2)-c2ccccc2OC3)cc(OC)c1OC	5.62µM
CC1=C[C@@H](CN2CCC[C@H]2CO)[C@H](C(C)C)C[C@H]1Cc1nnc(-c2cncn2C)o1	0
COc1ccc(-c2noc(CN(C(=O)c3ccccc3Cl)C(C)C)n2)cc1	0
COc1ccc(C)cc1NC(=O)N1CCC(OC2CCN(S(C)(=O)=O)CC2)CC1	0
Cc1cc(N2C[C@@H](C)[C@@](C)(O)C2)nc(N2CCCCC2)n1	0
COc1c(F)cc(CNCC2(O)CCCNC2)cc1F (stereo not given)	0
CCOc1cc(C2CC(=O)Nc3cc4c(cc32)OCCO4)ccc1O (stereo not given)	0
CC(C)(C)OC(=O)N1CCC(c2c(C(=O)NCc3ccc4c(c3)OCO4)cnn2-c2ccc(F)cc2F)CC1	7.9µM
COc1cccc(Nc2csc(CN3CCCC(C)(NC(C)=O)C3)c2)c1 (stereo not given)	7.9µM
O=C(CC[C@H]1NC(=O)c2ccccc2NC1=O)Nc1nc(-c2cccnc2)cs1	0
O=C(CCn1cccn1)NC1CC(=O)N(Cc2cccc3ccccc23)C1 (stereo not given)	0
COc1cccc(C2=CC(c3cc(Br)ccc3F)n3nnnc3N2)c1 (stereo not given)	0
Cc1ccccc1NC(=O)CSc1nc2ccc(NC(=O)c3cccs3)cc2s1	0
